Results filed as inconclusive are left out. A number with no mark means an inactive call. Calls of active or inactive are those of the source. Calls come from the whole dose curve; as a rule, active = well fitted cell-killing curve with a large enough effect in the repeat runs; inconclusive = weak or mixed curves, or effect the other way; inactive = flat fitted curve, though single readings scatter.
Experiment: cAMP Responsive Elements (CRE) small molecule antagonists, cell-based qHTS assay: qHTS cell viability counter screen (AID 2060913); note: nearly all actives have a fitted effect of over 40% in size
Settings: CRE-bla HEK293T viability, CellTiter-Glo luminescence, 5 h; series mostly up to 92.4 µM; viability change, negative = cytotoxic: at the top concentration
Description: U.S. Tox21 Program National Center for Advancing Translational Sciences [NCATS] Division of Preclinical Innovation [DPI] U.S. Environmental Protection Agency [EPA] National Institutes of Environmental Health Sciences [NIEHS] National Toxicology Program [NTP] U.S. Food and Drug Administration [FDA] Tox21 Assay Overview: CREB (cyclic-AMP Responsive Element Binding Protein) is a cellular transcription factor. It binds to certain DNA sequences called cAMP Responsive Elements (CRE) and regulates the transcription of the genes. […] This cell line can be used to find agonists/antagonists of the cyclic AMP signaling pathway. The activation of the report gene under culture conditions can be detected by fluorescence intensity. This cell line has been used to screen the Tox21 10K compound library to identify agonists that induce oxidative stress. The cytotoxicity of the Tox21 compound library against the CRE-bla cell line was tested in parallel by measuring the cell viability using CellTiter-Glo assay (Promega, Madison, WI) in the same wells.
Tox21 Assay Protocol Summary: CRE-bla Hek 293T cells were suspended in assay medium (DMEM containing 10% dialyzed FBS, 0.1 mM NEAA, 1 mM sodium pyruvate and 25 mM HEPES) and dispensed at 2,000 cells/4 uL /well into 1536-well black wall/clear bottom plates using a Multidrop Combi (ThermoFisher Scientific, Waltham, MA) dispenser. After the assay plates were incubated at 37 C/5% CO2 for 18 hrs, 23 nL of compounds dissolved in DMSO, positive controls or DMSO only was transferred to the assay plate by a pintool workstation (Kalypsys, San Diego, CA), followed by addition of 1 uL of 1.25uM NKH477 (0.25 uM as final concentration) in assay medium using a Flying Reagent Dispenser (Aurora Discovery, San Diego, CA). The plates were incubated at 37 C and 5% CO2 for 3 hrs. Then 1 uL of LiveBLAzer B/G FRET substrate (Invitrogen, Carlsbad, CA) was added to each well using Bioraptr Flying Reagent Dispenser (FRD, Aurora Discovery, San Diego, CA). The plates were incubated at room temperature for 2 h, then fluorescence intensities were measured using an Envision plate reader (PerkinElmer, Shelton, CT) at Excitation 405nm, Emission 460nm and 530nm. The % activity was determined from the ratio of 460nm/530nm. For cell viability readout that measures cytotoxicity, 4 uL /well of CellTiter-Glo reagent was added into the assay plates using Bioraptr FRD. After 30 min incubation at room temperature, the luminescence intensity in the assay plates was measured using a ViewLux (PerkinElmer, Shelton, CT) plate reader.
% is set by controls: 0 for no effect and ±100 for the full control effect.

SMILES	viability change, negative = cytotoxic	Potency
CC(=O)CCCCn1c(=O)c2c(ncn2C)n(C)c1=O	5.14% [at 42.5 µM]	
COc1cc(CNC(=O)CCCC/C=C/C(C)C)ccc1O	0.273%	
CO[C@H]1C=CO[C@@]2(C)Oc3c(C)c(O)c4c(O)c(cc(O)c4c3C2=O)NC(=O)/C(C)=C\C=C/[C@H](C)[C@H](O)[C@@H](C)[C@@H](O)[C@@H](C)[C@H](OC(C)=O)[C@@H]1C	14.4%	
O=C(O)COC(=O)Cc1ccccc1Nc1c(Cl)cccc1Cl	2.42% [at 42.5 µM]	
CN/C(=C\[N+](=O)[O-])NCCSCc1ccc(CN(C)C)o1		inactive
C=CCOc1ccccc1OCC(O)CNC(C)C (stereo not given)	-2.4% [at 42.5 µM]	
CCCCCCCCCCCC(=O)Cl	6.3%	
O=C(O)CNCC(=O)O	19.6% [at 8.39 µM]	
ClC(Cl)(Cl)c1ccc(C(Cl)(Cl)Cl)cc1	-6.95%	
CCCC(CC)CCCCCCCN (stereo not given)	-18.6%	
NC(=O)N(O)[C@@H]1COc2cc(OCc3ccccc3)ccc21	2.49%	
CC1(CO)CN(c2ccccc2)NC1=O (stereo not given)	5.41%	
COC(=O)/C=C(/C)N	3.12% [at 42.5 µM]	
CN(C)Cc1ccccc1O	-3.77%	
C[C@]12C=CC(=O)C=C1CC[C@H]1[C@@H]3C[C@@H](O)[C@](O)(C(=O)CO)[C@@]3(C)C[C@H](O)[C@@]12F		inactive
CC(=O)OC1CCCCC1C(C)(C)C (stereo not given)	-1.49%	
CC(=O)Nc1ccccc1		inactive
COCC(=O)O		inactive
COc1cc(C(C)=O)ccc1OCCCN1CCC(c2noc3cc(F)ccc23)CC1	-0.561% [at 42.5 µM]	
CCCCCCOCCO		inactive

SMILES	viability change, negative = cytotoxic	Potency
CCOc1ccc(NS(=O)(=O)c2ccc(N)cc2)nn1	-4.28% [at 42.5 µM]	
C=Cc1ccc(C)cc1		inactive
CSc1ccc(/C=C2/C(C)=C(CC(=O)O)c3cc(F)ccc32)cc1	-2.68% [at 42.5 µM]	
O=C(O)Cc1c(Cl)ccc(Cl)c1Cl	1.56%	
CC(=O)OCCN(CCOC(C)=O)c1ccc(N=Nc2ccc([N+](=O)[O-])cc2C#N)cc1	1.1%	
C=CCCCCCCCCCCCCCCCC	-4.37% [at 8.39 µM]	
CO/N=C(/C(=O)N[C@@H]1C(=O)N2C(C(=O)O)=C(Cn3nnc(C)n3)CS[C@H]12)c1csc(N)n1	-0.0468% [at 42.5 µM]	
CC1(C)C(=O)NC(=O)N1CO	-5.08%	
ClC(Cl)(Br)Br	1.74%	
CCOc1cc(OCC)c(C(=O)CCC(=O)O)cc1OCC	0.827% [at 42.5 µM]	
CC1=C(C)S(=O)(=O)CCS1(=O)=O		inactive
CCCCCCCCCCCCCCCCCCOS(=O)(=O)O	-3.52%	
C/C=C1\C(=O)C[C@H]2[C@@H]3CCC4=CC(=O)CC[C@]4(C)[C@H]3CC[C@]12C	-1.01% [at 42.5 µM]	
c1ccc(B(c2ccccc2)c2ccccc2)cc1	-7.27%	
CCc1oc2ccccc2c1C(=O)c1cc(Br)c(O)c(Br)c1	-7.47% [at 42.5 µM]	
CC12CCC(CC1)C(C)(C)O2		inactive
CN(C)CCc1c[nH]c2ccc(C[C@H]3COC(=O)N3)cc12	6.06% [at 42.5 µM]	
Nc1nc(Cl)nc2c1ncn2[C@H]1C[C@H](O)[C@@H](CO)O1	8.23%	
CCCCC(CC)COCCCN (stereo not given)	-14.9%	
CCOC(=O)[C@@H](C)Oc1ccc(Oc2nc3ccc(Cl)cc3o2)cc1	-4.13%	

— PubChem BioAssay (Tox21)
